Source: PubChem (National Center for Advancing Translational Sciences (NCATS))
p53 reactivator = restores transcriptional activity of mutant p53 | H1299 p53-A138V BP100-luciferase reporter, luminescence, 24 h | Potency, µM (series often up to 92.2 µM), without a hit: top-dose activity change, positive = activation, actives largely listed as activators | 0.063% of 320,000 active | AID 504706; further: potency means the concentration at half of the fitted maximal effect; % of control where 0% means no effect; nearly all actives have a fitted effect of over 45% in size
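H1299 (p53-null), stable ts p53-A138V + BP100-Luc; 1000 cells/well, Opti-MEM/10% FBS; cpd 4 pt, 1:5; 24 h, 37 deg C, 5% CO2; detection reagent 10 min RT; luminescence.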
TCR act = activates T cell receptor signaling | Potency, µM (titrated, usually from 9.22 µM), for inactives: at the top dose activation of IL-2 secretion, most hits filed as activators | AID 504894 | 330,000 tested, under 10 active | primary human leukocytes, anti-CD3, IL-2 HTRF, 48 h; further: % of control where 0% means no effect
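Human primary leukocytes + a-CD3 beads + cpd, 48 hr; IL-2 in supernatant by HTRF (ex 320nm / em 665nm). No co-stimulatory signal supplied.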
BRCA1 expr act = increases BRCA1 expression; MCF7-BRCA1-FFLuc reporter, luminescence, 48 h; response scale: scaled: vehicle 0%, 10 µM genistein 100%; 1.1% of 380,000 active; AID 624202; Potency, µM (top dose mostly 46.1 µM), without a hit: top-dose activation, most hits filed as activators; further: potency means the concentration at half of the fitted maximal effect; nearly all actives have a fitted effect of over 80% in size
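Using MCF7 cells harboring a BRCA1 firefly luciferase reporter, plated 2 h before compound pinning, the screen measured luminescence after 48 h incubation. Responses were normalized to DMSO and 10 microM genistein, then fitted for concentration-effect.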
GLS inhibitor = inhibitors of human glutaminase (GLS); O94925; GLS enzymatic activity, qHTS titration; Potency, µM (titrated, usually from 45.5 µM), inactives show top-dose activity change, negative = inhibition, hits mostly inhibitors; 0.21% of 410,000 active; further: potency means the concentration at half of the fitted maximal effect; on the % scale 0 is the no-effect control and ±100 the full control effect
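Assay buffer: 45 mM KH2PO4 pH 8.2, 0.02% Tween-20. hKGA acts on L-glutamine (1 mM solution added); product glutamate is reported by an oxidase/peroxidase Amplex Red coupling, with fluorescence taken at baseline and 30 min.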
TSHR antagonist = antagonists of human thyroid stimulating hormone receptor; TSHR-expressing cells, TSH-stimulated cAMP HTRF, 2 h; hits give low values; P16473; AID 504810; activity change, negative = inhibition, % at 11.5 µM; 0.2% of 330,000 active;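 active means activity change below a set negative limit, meaning inhibition stronger than a set level, cut at about -70% in these data; inconclusive means activity change between two set negative limits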; further: on the % scale 0 is the no-effect control and ±100 the full control effect
Target sequence (P16473 whole entry, looked up): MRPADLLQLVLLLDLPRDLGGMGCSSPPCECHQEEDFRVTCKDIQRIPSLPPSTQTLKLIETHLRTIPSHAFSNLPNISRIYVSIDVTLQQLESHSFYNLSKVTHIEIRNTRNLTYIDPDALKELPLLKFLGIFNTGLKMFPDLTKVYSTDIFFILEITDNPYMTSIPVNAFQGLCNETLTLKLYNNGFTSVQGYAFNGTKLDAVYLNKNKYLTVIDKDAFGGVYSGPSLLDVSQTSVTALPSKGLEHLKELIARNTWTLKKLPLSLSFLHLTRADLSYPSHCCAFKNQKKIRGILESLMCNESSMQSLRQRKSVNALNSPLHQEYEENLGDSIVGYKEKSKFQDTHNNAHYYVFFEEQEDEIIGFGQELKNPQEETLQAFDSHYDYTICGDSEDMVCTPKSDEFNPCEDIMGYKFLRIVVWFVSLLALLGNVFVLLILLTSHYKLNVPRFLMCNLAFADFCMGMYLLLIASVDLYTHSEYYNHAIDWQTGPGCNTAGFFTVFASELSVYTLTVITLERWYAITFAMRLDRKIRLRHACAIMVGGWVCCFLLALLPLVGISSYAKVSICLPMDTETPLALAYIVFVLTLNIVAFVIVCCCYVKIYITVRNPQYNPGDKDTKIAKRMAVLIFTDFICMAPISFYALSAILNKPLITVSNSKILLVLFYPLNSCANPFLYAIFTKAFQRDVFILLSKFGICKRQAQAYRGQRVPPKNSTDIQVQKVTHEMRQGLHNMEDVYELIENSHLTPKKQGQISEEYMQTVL
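Antagonism was scored as loss of TSH-driven cAMP in TSHR cells, stimulated with 4nM TSH (EC80) for 2 hours at 37 deg C and detected by homogeneous HTRF competition immunoassay.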
N370S GC = N370S glucocerebrosidase modulation, Gaucher chaperone candidate. Potency, µM (highest dose often 59.4 µM), for inactives: top-dose activity change, negative = inhibition, usual class: inhibitors. AID 2101. P04062. N370S GC spleen homogenate, 4MU-glucoside fluorescence. 0.092% of 330,000 active;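 further: potency means the concentration at half of the fitted maximal effect; 0% = full enzyme activity and -100% = no enzyme basal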
* hit, by the source's call; ? = inconclusive; nt = no result shown; [ ] = another dose, or the depositor's remark. Shown are actives, neighbours in structure and some others; about 1.4% of the full set was active somewhere. Unless noted, the call rests on the fitted dose curve; in most records, active means well fitted curve in the direction sought with a large enough effect; inconclusive means small, poorly fitted or top-dose-only effect, or another doubt; inactive means no such curve, though single readings can be large; an effect the other way counts as inactive or inconclusive.

SMILES	p53 reactivator	TCR act	BRCA1 expr act	GLS inhibitor	TSHR antagonist	N370S GC
CCOC(=O)CC(=O)Nc1ccc(C(=O)OCC)cc1	16%	-6%	38%	8%	-6	-2%
CCOC(=O)c1ccc2nc3c(cc2c1)CCS3	?	-2%	10µM*	4%	5	-7%
Cc1n[nH]c(=O)n1-c1ccc(OCc2ccccc2)cc1	4%	2%	5.6µM*	1%	11	0%
CC(C)(C)OC(=O)N1CCN(c2nc(-c3cccs3)nc3ccccc23)CC1	nt	nt	2%	nt	nt	nt
COc1ccc(C(=O)Cc2cc3ccccc3oc2=O)cc1	?	-3%	4.5µM*	-4%	1	-4%
COc1cccc(CNCCc2c[nH]c3ccccc23)c1OCc1ccc(F)cc1	21%	3%	-88%	30%	0	-14%
Oc1ccc(/C=N/Nc2ncc(Cl)cc2Cl)cc1	11%	0%	13µM*	-7%	-1	-17%
CC(C)(C)c1ccc(S(=O)(=O)/C=C\C#N)cc1	nt	nt	nt	nt	nt	-1%
Cc1cc(C)nc(Nc2ccc(C(=O)O)cc2)n1	5%	0%	2.8µM*	-1%	-3	-20%
O=C(Nc1ccc(NC(=O)C2CC2)cc1)c1cccs1	33%	10%	10µM*	-1%	4	-1%
CCCCOc1ccc(C(=O)NCC2(N3CCN(C)CC3)CCCCC2)cc1	nt	nt	nt	1%	nt	nt
O=C(NC(=S)NCCO)c1sc2ccccc2c1Cl	4%	-7%	11µM*	-8%	25	4%
CCCSc1nsc(NC(=O)Nc2ccc(F)cc2F)n1	-5%	nt	-3%	2%	-119*	6%
CCOc1ccc(NC(=O)Nc2ccccc2SC)cc1	13%	-5%	2.8µM*	0%	-8	7%
O=c1c2ccccc2nc2ccc(NCc3ccco3)nn12	?	-2%	3.5µM*	-5%	18	6%
COC(=O)[C@H]1[C@H]2C[C@@H]3c4[nH]c5ccccc5c4CCN3C[C@H]2C[C@@H](OC(=O)c2cc(OC)c(OC)c(OC)c2)[C@@H]1OC	nt	nt	nt	6%	nt	nt
c1cncc(CSc2ccc(-c3cccs3)nn2)c1	13%	9%	10µM*	-10%	-2	20%
O=C(/C=C/c1ccco1)Nc1nc(-c2ccccn2)cs1	15%	5%	-42%	-18%	-9	-9%
COc1cccc([C@@H]2Oc3ccc(OC)cc3C(=O)[C@H]2OC(=O)Nc2ccc(OC(F)F)cc2)c1	nt	nt	nt	nt	nt	-1%
CCN(CC)c1ccc(C(=O)OCC(=O)N2CCCC2)cc1	4%	-2%	75%	7%	-111*	3%
CCN(CC)C(=S)SCC(=O)c1ccc(Br)cc1	?	-4%	13µM*	5%	7	16%
O=C(NCC1CCCO1)C1CCN(C(=O)c2ccc(Cl)cc2)CC1 (stereo not drawn)	7%	0%	-62%	-4%	6	2%
CN1C/C(=C/c2ccc(B(O)O)cc2)C(=O)/C(=C/c2ccc(B(O)O)cc2)C1	nt	nt	nt	nt	nt	0%
O=C(N/N=C1/CCc2ccccc21)C1CC1	6%	0%	18%	-10%	6	-11%
CCN(CC)C(=O)c1cc(-c2ccc(Br)cc2)on1	?	0%	7.9µM*	-1%	-7	2%
SMILES	p53 reactivator	TCR act	BRCA1 expr act	GLS inhibitor	TSHR antagonist	N370S GC
Cc1cc(C(=O)Nc2ccc3ccccc3c2)c(C)o1	25µM*	9%	?	-4%	-20	-1%
Cc1ccc(C(=O)Nc2nc(-c3ccc(F)cc3)cs2)o1	4%	-4%	94%	-1%	-121*	?
CCOc1ccc(/C=C/c2nc(C#N)c(N3CCN(CC)CC3)o2)cc1	nt	nt	nt	6%	nt	nt
CNc1ncc(C(=O)c2ccc(F)cc2)s1	10%	-5%	?	4%	1	-1%
O=C(c1cccc(Cl)c1)N1CCN(Cc2ccc3c(c2)OCO3)CC1	10%	4%	-7%	3%	-120*	2%
CN(C)c1ccc(CCc2ccnc3ccccc23)cc1	nt	nt	9%	nt	nt	nt
Cc1csc(NCC(=O)c2c(C)[nH]c3ccccc23)n1	nt	nt	-8%	nt	nt	nt
O=C(Cn1cnc2ccccc2c1=O)c1ccc(Cl)cc1	4%	3%	8.9µM*	3%	5	17%
